Over roughly 25,000 sequences, “ln(normalized median fluorescence intensity)” has its median near 9.3; the highest 2% begin near 10. Only a selection was taken, and the highest values are over-represented in it overall.

The test system of the test is PF3D7_0420300 AP2 domain 1 (GST-tagged). In words: gcPBM binding intensity (ln(normalized median fluorescence intensity)); higher = stronger DNA binding. The gist of the method: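 An Agilent 4 × 180k array carrying primer-extended double-stranded 36-bp intergenic genomic probes and negative controls received GST-tagged P. falciparum DNA-binding domains expressed in E. coli, about 25 μg on average, for 1 h. The binding buffer contained 1× PBS, 1% milk, 0.2 mg/ml BSA, 0.5% salmon testes DNA and 0.03% Triton X-100. Binding intensity is the top Masliner-normalised natural-log median intensity across replicate spots of either probe orientation, read after Alexa488 anti-GST antibody staining and a 488 nm scan.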
Take “TATATATATATATATACATGCATACATATACATACA [TGCATGCA_site897]”: the “gcPBM binding intensity (ln)” value worked out at 9.14.
For “TATAATAATCCACAAGCACACACACCCACATATATA [CACACA_site8343]”, the “gcPBM binding intensity (ln)” value worked out at 9.93.
Consider “TATAGATACCTATACACACACACACGGACATATATA [CACACA_site7585]”, for which the “gcPBM binding intensity (ln)” value turned out to be 10.2.
As to “ATATATATAAAACACACACACACATGGTTTAAAACT [CACACA_site4219]”, the “gcPBM binding intensity (ln)” value was determined as 10.2.
As for “AAAAAAAAAAGACACACACACAAAATAAACAAACAA [CACACA_site7308]”, the “gcPBM binding intensity (ln)” value is 10.3.
In the case of “AATATATAAACATATACACACAAAAACATATATATA [CACACA_site4855]”, the “gcPBM binding intensity (ln)” value is 10.
For “CATACATACAAACACACACACATATATATACATACA [CACACA_site852]”, the “gcPBM binding intensity (ln)” value was 10.2.
Take “AATGTACACCCACCCACACACAAACAAATATATATA [CACACA_site5521]”: the “gcPBM binding intensity (ln)” value was 10.2.
Next, “TACATACATACATACACACACACATATAAATACATA [CACACA_site4626]”: 10.2.
Next, “TTAAACCGTGGGAGCACACACACACCCCCACCCATA [CACACA_site331]”: 10.2; “TACCTATACCTATACACACACACACGGAAATAAATA [CACACA_site6750]”: 10.3; “AACATTATAAGACACACACACACATATATATATATA [CACACA_site8259]”: 10.1.
For “ACATCGATTTATATTCTGCACTGAAGAAACTACAAC [GTGCAC_site9967]”, the “gcPBM binding intensity (ln)” value is 9.32.
In the case of “TGTTATATCAATAATATATAATAATACCCTTCTTTT [CACACA_negctrl_site1682]”, the “gcPBM binding intensity (ln)” value was 9.06.
In the case of “ATTAAATAAACCATTACACACTTTTATGTTTTGAAA [CACACA_site1143]”, the “gcPBM binding intensity (ln)” value stood at 9.3.
Regarding “AATATAAAAATATAAAAACACACGTAAAAAAATTTA [CACACA_site3399]”, the “gcPBM binding intensity (ln)” value was 9.73.
Take “CATACATACATACATACACACATACCTATATTTATA [CACACA_site6769]”: the “gcPBM binding intensity (ln)” value is 9.79.
Take “TAATATAACAAAAAAATAAAATAAAATAAAAAATAA [CACACA_negctrl_site109]”: the “gcPBM binding intensity (ln)” value is 9.35.
“TGTAGATATTATATATGTACGCATATGAAATATATA [XGTACX_site1586]”: the “gcPBM binding intensity (ln)” value is 9.09.
As for “TATTGCCCTGGACACACACACATATATATATATATA [CACACA_site5389]”, the “gcPBM binding intensity (ln)” value is 9.88.
The result for TTTTTTGTTAAGTTGGTGCAAACAATAGTTATTGAC reads 8.95.
“ATATATACATATAACACACACATATATATATATATA [CACACA_site2575]”: the “gcPBM binding intensity (ln)” value came to 9.56.
Turning to “AAAAAACATACATACACACACATAAATATATATATT [CACACA_site2699]”, the “gcPBM binding intensity (ln)” value stood at 10.1.
Turning to “AGGATACACGGACACACACACATATATATATATATA [CACACA_site4654]”, the “gcPBM binding intensity (ln)” value stood at 9.9.
With “GTATACATGCAAATTTTTATTTACAACCCCAAAAAG [XGTACX_negctrl_site255]”, the “gcPBM binding intensity (ln)” value came out at 9.23.
The result for “ATAATGAAAACAAGCACACATACATAAAATAAAATA [CACACA_site3257]” reads 9.86; that for “TATAAATAAATTTATACACACACACCCATATATATA [CACACA_site8183]”, 10; that for “TTTCAAAATGTGTAAAATAAAAATAATATCATTACA [TGCATGCA_negctrl_site521]”, 9.08.
Take “GTAAAAAAATAGCACACACACAAAAACACGCACAAA [CACACA_site6723]”: the “gcPBM binding intensity (ln)” value turned out to be 10.2.
As to “AACATTATAAGACACACACACACATATATAAATATA [CACACA_site6622]”, the “gcPBM binding intensity (ln)” value was determined as 10.3.
Turning to “TACCTATACAGACACACACACACACGCCCACAAAAA [CACACA_site6375]”, the “gcPBM binding intensity (ln)” value is 10.3.
Consider “CAAATACATAGACACACACACATATACATATTTATA [CACACA_site7610]”, for which the “gcPBM binding intensity (ln)” value amounted to 10.
Next, “ACATATACAAGACACACACACAACGTTTTAATAAAT [CACACA_site7017]”: 10.2; “TAAAAAAGAACAGAAACACACAAATAAAATAAAATT [CACACA_site1758]”: 10.
As to “CCAAACAAAAAAAAAAGTACATAAAACACCTATTTG [XGTACX_site5645]”, the “gcPBM binding intensity (ln)” value was found to be 9.46.
As for “ATATATTTTTTCTTAACACACATATATAAAATAAAA [CACACA_site3500]”, the “gcPBM binding intensity (ln)” value is 9.24.
In the case of ATATATATGGAAACAGTGCAATACATATATATATAT, the “gcPBM binding intensity (ln)” value came to 9.71.
“AAAAATAAAGGATATACACACTAATTATATATATAT [CACACA_site5550]”: the “gcPBM binding intensity (ln)” value was 9.51.
In the case of “TAATATTATTATTTTACACACTTTTTTCCTTTTATC [CACACA_site2457]”, the “gcPBM binding intensity (ln)” value was 9.45.
Regarding “TAAATATATATTATATGTACTTATATATATATATAT [XGTACX_site4448]”, the “gcPBM binding intensity (ln)” value is 9.13.
Turning to “TCATTCATATGTTACACACACACACCCACATAAAAA [CACACA_site3245]”, the “gcPBM binding intensity (ln)” value was 10.1.
On to “TTTCTTTTTTTTTTTATTTACCTGAATTATGTATTA [TGCATGCA_negctrl_site345]”, for which the “gcPBM binding intensity (ln)” value was 9.24.
On to “TTTTTTTTTTTTTTTGCACACACCATATTTATAGAA [CACACA_site3310]”, for which the “gcPBM binding intensity (ln)” value stood at 9.46.
With “ATCATATGTATGCATACACACAAAAAGTTATTTATA [CACACA_site6325]”, the “gcPBM binding intensity (ln)” value is 9.37.

(Values after the supplement of paper PMC11417369.)
